Consider 32 compounds from PubChem BioAssay (NCATS).

Test [1] relates to Zika virus NS2B-NS3 protease (unlinked complex). Description: Primary screen GU Rhodamine qHTS for Zika virus inhibitors: Unlinked NS2B-NS3 protease assay (AID 1347159). Also: nearly all actives have a fitted effect of over 60% in size. In outline:
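Unlinked NS2B/NS3, 25 nM; Rhod110 peptide, 1.5 microM; compounds, up to 114 microM. Reaction run 15 min at RT in 10 mM Tris-HCl pH 8.0, 0.01% Tween 20; kinetic fluorescence change fitted with a 4-parameter Hill model.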

Test [2] relates to Zika virus NS2B-NS3 protease (linked construct). As to the kind of experiment: Primary screen NINDS Rhodamine qHTS for Zika virus inhibitors (AID 1347160). Also: nearly all actives have a fitted effect of over 55% in size. The method, boiled down: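 Single-chain NS2B-NS3 protease, 25 nM, pH 8.0; compounds preincubated 15 min. Activity: Rhodamine110 release from 1.5 microM substrate over 15 min, room temperature, data fitted to 4-parameter Hill.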

Records with an inconclusive call do not appear. Unmarked numbers belong to inactive results. Activity calls are given as the source filed them. Calls follow the shape of the dose curve; as a rule, active = well fitted inhibition curve with a large enough effect; inconclusive = small, poorly fitted or top-dose-only effect; inactive = no such curve, though single readings can be large or run the other way.
% is scaled to controls: 0 for no effect and ±100 for the full control effect; potency is read from the fitted curve at half-maximal effect.

`O=c1c2ccccc2nc2n1CCC2O` (centres undefined): the Potency result in test [1] and in test [2] was “inactive” each time.

As for `COc1cc(/C=C/c2cc(O)cc(O[C@@H]3O[C@H](CO)[C@@H](O)[C@H](O)[C@H]3O)c2)ccc1O`, the Potency entry in test [1] and in test [2] was “inactive” each time.

Turning to `CN1CCC(c2c[nH]c3ccc(NC(=O)c4ccc(F)cc4)cc23)CC1`, the Potency entry in test [1] and in test [2] was “inactive” throughout.

Regarding `C=C1CC[C@H]2[C@@](C)(CCC[C@@]2(C)C(=O)O)[C@@H]1CCC(C)CCO` (some centres undefined), the Potency result in test [1] and in test [2] was “inactive” throughout.

Consider `CC1=CCC2C(C)(CO)CCCC2(CO)C1CO` (centres undefined), for which the Potency in test [1] and in test [2] was 15.8 µM (active) each time.

For the compound `CC1=C2C(=O)C=C(CO)[C@@H]2[C@H]2OC(=O)[C@H](C)[C@@H]2[C@@H](O)C1`, the Potency entry in test [1] and in test [2] was “inactive” each time.

As to `C=C1C[C@]23C[C@H]1CC[C@H]2[C@]1(C)CCC[C@@]2(CO)C(=O)O[C@H]([C@H]21)[C@@H]3O`, the Potency entry in test [1] and in test [2] was “inactive” throughout.

`CC1(C)CC(=O)N(CCCCN2CCN(c3ncccn3)CC2)C(=O)C1`: the Potency result in test [1] and in test [2] was “inactive” each time.

Take `C[C@@H]1CC[C@]2(C(=O)O)CC[C@]3(C(=O)O)C(=CCC4[C@@]5(C)CC[C@H](O[C@@H]6O[C@@H](C)[C@H](O[C@@H]7O[C@H](CO)[C@@H](O)[C@H](O)[C@H]7O)[C@@H](O)[C@H]6O)C(C)(C)C5CC[C@]43C)C2[C@H]1C` (some centres undefined): the Potency result in test [1] and in test [2] was “inactive” each time.

As to `CN1C(=O)c2ccccc2-n2c(nc3ccccc3c2=O)[C@@]12O[C@H]2c1ccccc1`, the Potency result in test [1] and in test [2] was “inactive” each time.

Consider `Clc1ccc2c(c1)C1=NCCN1c1c(-c3noc(C4CC4)n3)ncn1-2`, for which the Potency entry in test [1] and in test [2] was “inactive” each time.

On to `CC(C)(C)NCC(O)COc1cccc2c1CCCC2=O` (centres undefined), for which the Potency entry in test [1] and in test [2] was “inactive” in each case.

As for `O=C1NCc2nc3ccccc3c(=O)n2C1Cc1c[nH]c2ccccc12` (centres undefined), the Potency result in test [1] and in test [2] was “inactive” each time.

Take `C=C1CC23CC1(O)CCC2C1=CC2OC(=O)C(C)(C2O)C1C3C(=O)O` (centres undefined): the Potency result in test [1] and in test [2] was “inactive” throughout.

`COc1ccc2c(c1)OC[C@]1(O)c3cc4c(cc3O[C@H]21)OCO4`: the Potency result in test [1] and in test [2] was “inactive” in each case.

Turning to `C=C1CCC(OC(C)=O)C2(C)CC3(O)OC(=O)C(C)=C3CC12` (centres undefined), the Potency entry in test [1] and in test [2] was “inactive” in each case.

In the case of `C=C1CCC[C@]2(C)C[C@]3(O)OC(=O)C(C)=C3C[C@@H]12`, the Potency result in test [1] and in test [2] was “inactive” throughout.

Regarding `C=C[C@](C)(CC/C=C(\C)C(=O)O)O[C@@H]1OC[C@H](O)[C@H](O)[C@H]1O`, the Potency in test [1] was 25.1 µM (active); in test [2], 12.6 µM (active).

On to `CC(=O)OC[C@]12[C@H](OC(C)=O)C(=O)[C@@H]3[C@@H](OC(C)=O)[C@@]14O[C@@]3(C)COC(=O)c1cccnc1[C@@H](C)[C@H](C)C(=O)O[C@@H]([C@H](OC(C)=O)[C@@H]2OC(C)=O)[C@]4(C)O`, for which the Potency result in test [1] and in test [2] was “inactive” throughout.

In the case of `Cc1c(-c2ccnn2C)cc(C(=O)NCc2ccc(S(C)(=O)=O)cn2)c(=O)n1-c1cccc(C(F)(F)F)c1`, the Potency entry in test [1] and in test [2] was “inactive” in each case.

`O=C(NCC(=O)N1CC[C@H](NC2CCC(O)(c3ccc(-c4ncccn4)cn3)CC2)C1)c1cccc(C(F)(F)F)c1` (some centres undefined): the Potency result in test [1] and in test [2] was “inactive” each time.

For the compound `CCn1c2ccccc2c2cc(CNC)ccc21`, the Potency result in test [1] and in test [2] was “inactive” throughout.

In the case of `CC1(C)CC2C3=CCC4C5(C)CCC(OC6OC(C(=O)O)C(O)C(O)C6OC6OC(CO)C(O)C(O)C6OC6OC(CO)C(O)C(O)C6O)C(C)(CO)C5CCC4(C)C3(C)CCC2(C)C(OC2OCC(O)C(OC3OC(CO)C(O)C(O)C3O)C2O)C1O` (centres undefined), the activity change, negative = inhibition in test [1] is 8.97% [at 19.1 µM]; in test [2], -17% [at 10.7 µM].

Turning to `CC1CCC2C(C)(C)CC(C)(CO)C2(O)C1C(=O)O` (centres undefined), the Potency entry in test [1] and in test [2] was “inactive” in each case.

With `C=CC(C)(O)CC/C=C(/C)C(=O)OC1C(OC2OCC(OC3OC(CO)C(O)C(O)C3O)C(OC3OCC(O)C(OC4OC(C)C(O)C(O)C4O)C3O)C2O)COC(OC(=O)C23CCC(C)(C)CC2C2=CCC4C5(C)CCC(OC6OC(CO)C(OC7OC(CO)C(O)C(OC8OCC(O)C(O)C8O)C7O)C(O)C6O)C(C)(C)C5CCC4(C)C2(C)CC3O)C1O` (centres undefined), the activity change, negative = inhibition in test [1] is 23.5% [at 19.1 µM]; in test [2] it was 4.71% [at 10.7 µM].

As to `CC1OC(OC2C(CO)OC(OCC3OC(OC(=O)C45CCC(C)(C)CC4C4=CCC6C7(C)CCC(OC8OC(C(=O)O)C(O)C(OC9OC(CO)C(O)C(O)C9O)C8O)C(C)(C)C7CCC6(C)C4(C)CC5)C(O)C(O)C3O)C(O)C2O)C(O)C(O)C1O` (centres undefined), the activity change, negative = inhibition is 16.6% [at 19.1 µM] in test [1] and 9.74% [at 10.7 µM] in test [2].

`Cc1c(N2C(=O)c3ccc(C(=O)O)cc3C2=O)c(=O)n(-c2ccccc2)n1C`: the Potency entry in test [1] and in test [2] was “inactive” throughout.

For the compound `CC[C@H]1OC(=O)C[C@@H](O)[C@H](C)[C@@H](O[C@@H]2O[C@H](C)[C@@H](O)[C@H](N(C)C)[C@H]2O)[C@@H](CCN2C[C@H](C)C[C@H](C)C2)C[C@@H](C)C(=O)/C=C/C(C)=C/[C@@H]1CO[C@@H]1O[C@H](C)[C@@H](O)[C@@H](OC)[C@H]1OC`, the Potency entry in test [1] and in test [2] was “inactive” throughout.

`COC(=O)[C@H](CC1C=NC=N1)NCC12CC3CC(CC(C3)C1)C2` (some centres undefined): the Potency result in test [1] and in test [2] was “inactive” throughout.

With `C[C@@H]1O[C@@H](O[C@H]2[C@H](OC(=O)C34CCC5(C)C(=CCC6C7(C)CC(O)C(O[C@@H]8O[C@H](C(=O)O)[C@@H](O)[C@H](O)[C@H]8O)C(C)(C(=O)O)C7CCC65C)C3CC(C)(C)CC4O)O[C@H](C)[C@@H](O)[C@@H]2O)[C@H](O)[C@@H](O[C@@H]2OC[C@](O)(CO)[C@H]2O[C@@H]2O[C@H](CO)[C@@H](O)[C@H](O)[C@H]2O)[C@H]1O` (some centres undefined), the figures for the activity change, negative = inhibition in test [1] and in test [2] were 4.07% [at 19.1 µM] and -17.8% [at 10.7 µM], respectively.

As to `C[C@@H](Nc1cc(NS(=O)(=O)N2CCC2)nc(SCc2cccc(F)c2F)n1)[C@@H](O)CO`, the Potency result in test [1] and in test [2] was “inactive” throughout.

For `CC(=O)O[C@@H]1C[C@@]23C[C@@]24CC[C@H](OC2OC[C@@H](O)[C@H](O)[C@H]2O)C(C)(C)[C@@H]4CC[C@H]3[C@]2(C)CC3OC4(C[C@@H](C)C3[C@@]12C)OCC1(C)OC14` (some centres undefined), the Potency result in test [1] and in test [2] was “inactive” in each case.
